From PubChem BioAssay (Tox21)
Active and inactive are the calls of the source. Calls come from the whole dose curve; as a rule, active = well fitted activation curve with a large enough effect in the repeat runs; inconclusive = weak or mixed curves; inactive = flat fitted curve, though single readings scatter.

assay: A CellTox Green Cytotoxicity Assay to monitor cytotoxicity in HEK293 cells - 0 hour (AID 1224869); conditions: CellTox Green fluorescence; series mostly up to 76.8 µM; cytotoxicity: at the top concentration; note: nearly all actives have a fitted effect of over 50% in size
Summary of the method: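 Dead-cell fluorescence measured kinetically: asymmetric cyanine dye, HEK293, 600 cells/well, 5 h settle, 23 nL cpd/DMSO, 37 C, reads 0–40 h every 8 h.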
% is set by controls: 0 for no effect and ±100 for the full control effect.

**Q.** With O=C(/C=C/c1ccc(O)c(O)c1)O[C@@H]1C[C@@](OC(=O)/C=C/c2ccc(O)c(O)c2)(C(=O)O)C[C@@H](O)[C@@H]1O as the compound, how does the “cytotoxicity” value read?
**A.** 6.48% [at 35.3 µM] (inactive)

**Q.** For CC(C)(c1ccccc1)c1ccccc1, which “cytotoxicity” value is on record?
**A.** -0.515% (inactive)

**Q.** Which “cytotoxicity” value does the source give for Cc1cccc(O)c1N here?
**A.** -1.63% (inactive)

**Q.** Which “cytotoxicity” value does the source give for CC1(C)S[C@@H]2[C@H](NC(=O)C(c3ccccc3)S(=O)(=O)O)C(=O)N2[C@H]1C(=O)O (some centres not stated) here?
**A.** -0.327% [at 35.3 µM] (inactive)

**Q.** Which “cytotoxicity” value does the source give for CC[C@]1(O)C[C@H]2CN(CCc3c([nH]c4ccccc34)[C@@](C(=O)OC)(c3cc4c(cc3OC)N(C=O)[C@H]3[C@@](O)(C(=O)OC)[C@H](OC(C)=O)[C@]5(CC)C=CCN6CC[C@]43[C@@H]65)C2)C1 here?
**A.** 0.722% [at 35.3 µM] (inactive)

**Q.** For CC(=O)Nc1ccc(C)cc1C, which “cytotoxicity” value is on record?
**A.** -0.533% (inactive)

**Q.** Which “cytotoxicity” value does the source give for NC(=O)c1ccncc1 here?
**A.** -5.43% (inactive)

**Q.** For O=C(Cn1ccnc1[N+](=O)[O-])NCCO, which “cytotoxicity” value is on record?
**A.** -0.955% [at 35.3 µM] (inactive)

**Q.** Which “cytotoxicity” value does the source give for CC1CC(C)C(=O)C1=O (configuration not stated) here?
**A.** -0.761% (inactive)

**Q.** For CC(=O)c1cc2ccccc2s1, which “cytotoxicity” value is on record?
**A.** 0.622% [at 35.3 µM] (inactive)

**Q.** With Cc1cscn1 as the compound, how does the “cytotoxicity” value read?
**A.** 1.63% (inactive)

**Q.** For OCCN1CCN(CCCN2c3ccccc3Sc3ccc(Cl)cc32)CC1, which “cytotoxicity” value is on record?
**A.** 2.18% [at 35.3 µM] (inactive)

**Q.** For Clc1cc(Cl)nc(Cl)n1, which “cytotoxicity” value is on record?
**A.** -1.97% (inactive)

**Q.** Which “cytotoxicity” value does the source give for Brc1cc(Br)c(Oc2cc(Br)c(Br)cc2Br)cc1Br here?
**A.** -3.27% [at 35.3 µM] (inactive)

**Q.** For CCCCCC[C@@H](O)C/C=C\CCCCCCCC(=O)O, which “cytotoxicity” value is on record?
**A.** -5.4% (inactive)

**Q.** Which “cytotoxicity” value does the source give for OC1(c2ccccc2)CCNCC1 here?
**A.** 1.82% [at 35.3 µM] (inactive)

**Q.** For CCOC(=O)c1ccc(O)c(O)c1, which “cytotoxicity” value is on record?
**A.** -2.01% [at 35.3 µM] (inactive)

**Q.** Which “cytotoxicity” value does the source give for C=C/C(C)=C/C/C=C(\C)CCC=C(C)C here?
**A.** -0.414% (inactive)

**Q.** For CCC(C)(C)OC, which “cytotoxicity” value is on record?
**A.** -0.418% (inactive)

**Q.** For Cc1ccccc1S, which “cytotoxicity” value is on record?
**A.** -1.63% [at 35.3 µM] (inactive)

**Q.** Which “cytotoxicity” value does the source give for O=[N+]([O-])c1cc(C2CCCCC2)c(O)c([N+](=O)[O-])c1 here?
**A.** -4.68% (inactive)

**Q.** With O=[N+]([O-])c1ccc(Nc2ccc(Nc3ccccc3)c(S(=O)(=O)O)c2)c([N+](=O)[O-])c1 as the compound, how does the “cytotoxicity” value read?
**A.** -5.11% (inactive)
